Assay outcomes as filed in PubChem BioAssay.
Sampled rows, rich in hits. Any-hit rate of the full collection: about 2.8%.
Pol kappa inh-1: inhibitors of human DNA polymerase kappa | Q9UBT6 | purified Pol kappa, fluorescent DNA synthesis assay, 10 min | Potency, µM (highest dose often 107 µM), for the others: at the top dose activity, negative = inhibition, actives largely listed as inhibitors | hit rate 0.53% among 400,000 | AID 588579; further: potency means the concentration at half of the fitted maximal effect; on the % scale 0 is the no-effect control and ±100 the full control effect
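First, compounds were pin-transferred onto 10 nM Pol kappa. After 15 min at room temperature, substrate was added to 50 nM final. Fluorescence was then measured kinetically at 0 and 10 min.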
Pol iota inh: inhibitors of human DNA polymerase iota; Q9UNA4; Pol iota fluorescent replication assay, 10 min; Potency, µM (top dose mostly 115 µM), for the others: at the top dose activity, negative = inhibition, usual class: inhibitors; hit rate 1% among 390,000; AID 588590; further: potency means the concentration at half of the fitted maximal effect
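Fluorescent replication assay read twice, at 0 min and 10 min after adding 50 nM (final) substrate. Enzyme (10 nM) and compounds were first incubated 15 min at room temperature; enzyme-free buffer wells were negative controls.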
Pol eta inh-1: DNA polymerase eta (human) inhibition; Q9Y253; recombinant Pol eta, fluorescent DNA replication assay; Potency, µM (series often up to 114 µM), inactives show at the top dose activity change, negative = inhibition, most hits filed as inhibitors; hit rate 1.2% among 390,000; AID 588591; further: potency means the concentration at half of the fitted maximal effect; on the % scale 0 is the no-effect control and ±100 the full control effect
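Pol eta at 10 nM preincubated with compounds 15 min at room temperature; reaction started with fluorescent substrate (50 nM final) and read kinetically at 0 and 10 min.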
PI5P4Ka inh: inhibitors of human PI5P4K alpha. PI5P4Kalpha enzyme, ADP-Glo luminescence, 60 min; active compounds read low. AID 652105. max response, %. P48426. hit rate 1.2% among 330,000; active means max response of -50% or lower; inconclusive means between -30% and -50%; inactive means -30% or higher; further: value at the top dose of about 77 µM; on the % scale 0 is the no-effect control and ±100 the full control effect
Target sequence (P48426 whole entry, looked up): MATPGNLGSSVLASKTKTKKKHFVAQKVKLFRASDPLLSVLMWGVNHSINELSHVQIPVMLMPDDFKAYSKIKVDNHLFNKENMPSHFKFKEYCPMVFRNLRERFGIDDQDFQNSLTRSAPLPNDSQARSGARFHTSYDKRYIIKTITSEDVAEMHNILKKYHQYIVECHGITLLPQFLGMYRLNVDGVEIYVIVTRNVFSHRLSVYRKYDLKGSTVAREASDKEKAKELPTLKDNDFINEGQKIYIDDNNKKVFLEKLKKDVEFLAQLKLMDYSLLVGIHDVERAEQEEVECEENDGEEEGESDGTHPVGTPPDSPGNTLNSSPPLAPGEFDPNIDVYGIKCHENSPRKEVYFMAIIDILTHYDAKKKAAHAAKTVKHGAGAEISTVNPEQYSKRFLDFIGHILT
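qHTS, 1536-well: enzyme/substrate mix, compound by pin tool, 5 microM ATP final; RT 60 min; ADP-Glo reagents 1 (45 min) then 2 (30 min); luminescence.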
Pol beta inh: DNA polymerase beta (human) inhibition. Potency, µM (doses to about 114 µM), without a hit: at the top dose activity change, negative = inhibition, most hits filed as inhibitors. P06746. hit rate 1.3% among 340,000. AID 485314. Pol beta primer extension/strand displacement, fluorescence kinetic; further: potency means the concentration at half of the fitted maximal effect; on the % scale 0 is the no-effect control and ±100 the full control effect
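Human Pol beta at 10 nM; strand-displacement substrate 50 nM final. Compound exposure 15 min at room temperature before start, reaction 10 min at room temperature.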
FEN1 inhibitor: inhibitors of human flap endonuclease 1; P39748; Recombinant FEN1 flap cleavage, fluorescence, 15 min; Potency, µM (titrated, usually from 114 µM), for the others: top-dose activity change, negative = inhibition, usual class: inhibitors; hit rate 0.35% among 390,000; AID 588795; further: potency means the concentration at half of the fitted maximal effect; on the % scale 0 is the no-effect control and ±100 the full control effect; nearly all actives have a fitted effect of over 65% in size
Target sequence (P39748 whole entry, looked up): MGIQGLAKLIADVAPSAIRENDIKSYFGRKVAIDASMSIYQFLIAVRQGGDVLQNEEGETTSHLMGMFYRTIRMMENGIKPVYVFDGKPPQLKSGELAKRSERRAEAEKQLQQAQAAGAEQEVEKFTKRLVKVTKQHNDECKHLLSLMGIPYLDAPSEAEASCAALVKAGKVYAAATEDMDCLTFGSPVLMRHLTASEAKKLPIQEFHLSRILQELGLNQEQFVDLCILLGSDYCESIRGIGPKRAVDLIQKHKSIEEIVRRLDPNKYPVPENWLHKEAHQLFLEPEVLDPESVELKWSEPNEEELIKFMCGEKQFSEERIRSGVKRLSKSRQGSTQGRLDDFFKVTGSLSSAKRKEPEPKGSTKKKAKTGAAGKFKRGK
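Quantitative HTS format: each compound was titrated, incubated with 10 nM nuclease for 15 min at room temperature, then challenged with flap substrate at 50 nM final. Signal change over 15 min gave concentration–effect curves.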
BAZ2B confirm: inhibits human BAZ2B bromodomain, hit validation. shares compounds with Pol kappa inh-1. AlphaScreen BAZ2B / biotin-H3K14Ac peptide displacement. Potency, µM, actives largely listed as inhibitors. hit rate 100% among 25; calls by dose curve
AlphaScreen ctr: counter-screen for BAZ2B inhibitors: AlphaScreen signal interference. shares compounds with Pol kappa inh-1. AlphaScreen biotin-His6 peptide bead counterscreen, signal decrease. Potency, µM (titrated, usually from 57.1 µM), without a hit: top-dose activity change, negative = inhibition, hits mostly inhibitors. 25 tested, under 10 active;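 active means clear concentration-dependent signal drop in the bead assay lacking the target, so a primary-screen artifact; inconclusive means weak, partial or single-dose response; inactive means no response, so a real primary hit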
PGK validate: blocks T. brucei phosphoglycerate kinase; TbPGK coupled GAPDH assay, Kinase-Glo luminescence; shares compounds with Pol kappa inh-1; hit rate 79% among 500; Potency, µM (titrated, usually from 57.5 µM), for inactives: at the highest dose activity change, negative = inhibition, actives largely listed as inhibitors; AID 686980; further: potency means the concentration at half of the fitted maximal effect; on the % scale 0 is the no-effect control and ±100 the full control effect; nearly all actives have a fitted effect of over 65% in size
Pol iota confirm: Confirm cherry-picked inhibitors of human polymerase iota | Potency, µM, hits mostly inhibitors | shares compounds with Pol kappa inh-1 | hit rate 77% among 1,500 | Pol iota primer extension, TAMRA/BHQ fluorescence; further: potency means the concentration at half of the fitted maximal effect
Pol kappa inh-2: confirmation of human DNA polymerase kappa inhibitors; shares compounds with Pol eta inh-1; purified Pol-kappa, fluorescent strand-displacement substrate; Potency, µM, usual class: inhibitors; hit rate 76% among 920; AID 720501; further: potency means the concentration at half of the fitted maximal effect
Pol eta inh-2: Pol eta (human) inhibition, cherry-pick confirmation | shares compounds with Pol eta inh-1 | Pol eta primer extension, TAMRA/BHQ fluorescence, 10 min | Potency, µM, most hits filed as inhibitors | hit rate 64% among 2,600 | AID 720502; further: potency means the concentration at half of the fitted maximal effect
* hit, by the source's call; [ ] = dose if it differs, or a comment. Unless noted, the call rests on the fitted dose curve; in most records, active means well fitted curve in the direction sought with a large enough effect; inconclusive means small, poorly fitted or top-dose-only effect, or another doubt; inactive means no such curve, though single readings can be large; an effect the other way counts as inactive or inconclusive.

`O=C1NC(=O)N(Cc2ccc(F)cc2)C(=O)/C1=C\c1ccoc1` gave Pol kappa inh-1 25µM*, Pol iota inh 14µM*, Pol eta inh-1 22µM*, PI5P4Ka inh -93*, Pol beta inh inconclusive, FEN1 inhibitor inconclusive, Pol iota confirm 19*, Pol kappa inh-2 17* and Pol eta inh-2 30*.
O=C1NC(=S)N(c2ccc(F)cc2)C(=O)/C1=C\c1ccoc1 was read as Pol kappa inh-1 1µM*, Pol iota inh inconclusive, Pol eta inh-1 1µM*, PI5P4Ka inh -87*, Pol beta inh 2.2µM*, FEN1 inhibitor 7.9µM* and PGK validate 0.23µM*.
Screening CN1C(=O)/C(=C/c2ccc(N3CCCCCC3)o2)C(=O)NC1=S returned Pol kappa inh-1 -15%, Pol iota inh inconclusive, Pol eta inh-1 inconclusive, PI5P4Ka inh -14, Pol beta inh -17% and FEN1 inhibitor -6%.
`CCCCN1C(=O)/C(=C/c2ccc(N3CCCCCC3)cc2)C(=O)NC1=S` gave Pol beta inh -16%.
For O=C(NC1CC1)c1cc(-c2ccco2)nc2ccccc12 the results were Pol kappa inh-1 20µM*, Pol iota inh inconclusive, Pol eta inh-1 3.5µM*, PI5P4Ka inh -101*, Pol beta inh inconclusive, FEN1 inhibitor inconclusive, BAZ2B confirm 10* and AlphaScreen ctr inconclusive.
`N#CC(C#N)=NNc1ccc(S(N)(=O)=O)cc1` gave Pol kappa inh-1 45µM*, Pol iota inh 20µM*, Pol eta inh-1 13µM*, PI5P4Ka inh -107*, Pol beta inh -6%, FEN1 inhibitor 40µM*, PGK validate -18%, Pol kappa inh-2 inconclusive and Pol eta inh-2 67*.
For C[C@]12CCC3C(CC[C@H]4C[C@H](O)CC[C@]34C)[C@@H]1CC[C@@H]2C(=O)CO (some centres undefined) the results were Pol kappa inh-1 4%[19.4 µM].
O=C1NC(=O)C(=Cc2ccco2)C(=O)N1 was read as Pol kappa inh-1 40µM*, Pol iota inh inconclusive, Pol eta inh-1 8.9µM*, PI5P4Ka inh -84*, FEN1 inhibitor inconclusive, PGK validate 3.7µM*, Pol iota confirm 67*, Pol kappa inh-2 21* and Pol eta inh-2 30*.
For CCOc1cncc(/C=C/CCNC)c1 the results were Pol kappa inh-1 17%[60.1 µM].
Screening NCCc1c[nH]c2ccc(O)cc12 returned Pol kappa inh-1 -5%[60.1 µM].
`CN1CC[C@@H]2CN3CCc4cccc(c43)[C@H]2C1` gave Pol kappa inh-1 -14%[19.4 µM].
For CCOC(=O)CCCc1sc(N)nc1-c1[nH]c(=O)[nH]c1C the results were Pol kappa inh-1 inconclusive, Pol iota inh inconclusive, Pol eta inh-1 inconclusive, Pol beta inh 1%, FEN1 inhibitor -9%, BAZ2B confirm 10* and AlphaScreen ctr inconclusive.
For COc1ccc(N2C(=O)/C(=C/c3ccc(C)o3)C(=O)NC2=S)cc1 the results were Pol kappa inh-1 -96%, Pol iota inh 25µM*, Pol eta inh-1 13µM*, PI5P4Ka inh inconclusive, Pol beta inh 35µM*, FEN1 inhibitor inconclusive, Pol kappa inh-2 17* and Pol eta inh-2 30*.
N#Cc1cc2c(nc1SCC(=O)Nc1cccc(F)c1)C1CCN2CC1 was read as Pol kappa inh-1 -5%, Pol iota inh 1%, Pol eta inh-1 0%, Pol beta inh 32% and FEN1 inhibitor -10%.
Screening COc1ccc(NC(=O)CN(C)C(=O)c2cc3c(s2)CCC3)cc1 returned Pol kappa inh-1 10µM*, Pol iota inh 7.1µM*, Pol eta inh-1 3.2µM*, PI5P4Ka inh -69*, FEN1 inhibitor 25µM*, BAZ2B confirm 7.9* and AlphaScreen ctr -27%.
For CN(C(=O)Cc1ccc(Cl)c(Cl)c1)[C@H](CN1CCCC1)c1cccc(N=C=S)c1 the results were Pol kappa inh-1 -10%[19.4 µM].
For CCOc1ccc(NS(=O)(=O)c2ccc(Cl)c(N=Nc3c(O)[nH]c(=S)[nH]c3=O)c2)cc1Br the results were Pol eta inh-1 20µM*, PI5P4Ka inh inconclusive and PGK validate 15µM*.
For Cc1nc(N2CCCCC2)c2ccsc2n1 the results were Pol kappa inh-1 -4%, Pol iota inh -9%, Pol eta inh-1 -3%, PI5P4Ka inh -5, Pol beta inh -7%, FEN1 inhibitor -4%, BAZ2B confirm 10* and AlphaScreen ctr inconclusive.
Screening COCCN(Cc1cc2cc3c(cc2nc1Cl)OCO3)C(=O)c1ccc(C)cc1 returned Pol kappa inh-1 -3%, Pol iota inh -8%, Pol eta inh-1 -12%, PI5P4Ka inh 0, Pol beta inh 9%, FEN1 inhibitor -14%, BAZ2B confirm 11* and AlphaScreen ctr inconclusive.
O=c1[nH]c(=O)n(Cc2ccco2)c(O)c1C=NCc1cccs1 was read as Pol kappa inh-1 inconclusive, Pol iota inh -24%[58.9 µM], Pol eta inh-1 inconclusive, Pol beta inh -1% and FEN1 inhibitor -13%.
`CCOC(=O)c1ccccc1NC(=O)c1c(O)[nH]c(=S)[nH]c1=O` gave Pol kappa inh-1 7%, Pol iota inh 30%, Pol eta inh-1 -7%, PI5P4Ka inh -23 and FEN1 inhibitor -9%.
